Rango release inh = inhibitors of RanGTP-induced Rango-importin beta complex dissociation | Biochemical FRET Rango-importin beta, RanGTP-induced dissociation | Potency, µM (top dose mostly 46.1 µM), inactives show at the highest dose activity change, negative = inhibition | 340,000 compounds, 0.071% hits | AID 540253; calls by dose curve; further: % of control where 0% means no effect; nearly all actives have a fitted effect of over 45% in size
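Rango/importin beta premix (0.1/0.25 uM final), PBS + 1 mM DTT + 0.02% Tween-20 + 0.1% BSA; cpd 5 min RT; FRET pre-read; + RanGTP-RCC1 (0.6 uM Ran, 2 mM GTP, 0.2 uM RCC1); 45 min RT; FRET post-read, ex 430, em 486/530 nm.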
ELG1 DNA repair = blocks ELG1-dependent DNA repair in HEK293T cells; HEK293T ELG1-luciferase reporter, luminescence, 16 h; DNA damage induced by 5-fluorouridine; Potency, µM (series often up to 46.1 µM), for inactives: at the top dose activity change, negative = inhibition, actives largely listed as inhibitors; 330,000 compounds, 2.3% hits; further: on the % scale 0 is the no-effect control and ±100 the full control effect; nearly all actives have a fitted effect of over 55% in size
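DMSO vehicle served as the neutral condition. Each well held 2,000 cells given 5-fluorouridine plus compound; after 16 hr at 37 °C/5% CO2, ONE-Glo was added and luciferase measured 30 min later.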
PKM2 activator = increases activity of human pyruvate kinase M2; P14618; purified PKM2, Kinase-Glo ATP luminescence, activation; response scale: 0% is enzyme alone, no compound; Potency, µM (series often up to 57.5 µM), for the others: at the highest dose activation, hits mostly activators; 260,000 compounds, 0.34% hits; AID 1631; further: on the % scale 0 is the no-effect control and ±100 the full control effect; nearly all actives have a fitted effect of over 55% in size
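hPK-M2, >95% pure; 0.1 mM ADP / 0.5 mM PEP final; imidazole pH7.2 buffer w/ 7 mM MgCl2, 50 mM KCl; 1 h RT; Kinase-Glo lum. Intermediate enzyme activity for dual inhibitor/activator qHTS.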
Tb PFK block = blocks T. brucei phosphofructokinase; O15648; T. brucei PFK, ADP-Glo luminescence; Potency, µM (highest dose often 57.5 µM), without a hit: at the top dose activity, negative = inhibition, hits mostly inhibitors; 330,000 compounds, 0.17% hits;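 further: 0% = uninhibited 1x PFK enzyme wells and -100% = no-enzyme wells; nearly all actives have a fitted effect of over 60% in size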
Target sequence (O15648 whole entry, looked up): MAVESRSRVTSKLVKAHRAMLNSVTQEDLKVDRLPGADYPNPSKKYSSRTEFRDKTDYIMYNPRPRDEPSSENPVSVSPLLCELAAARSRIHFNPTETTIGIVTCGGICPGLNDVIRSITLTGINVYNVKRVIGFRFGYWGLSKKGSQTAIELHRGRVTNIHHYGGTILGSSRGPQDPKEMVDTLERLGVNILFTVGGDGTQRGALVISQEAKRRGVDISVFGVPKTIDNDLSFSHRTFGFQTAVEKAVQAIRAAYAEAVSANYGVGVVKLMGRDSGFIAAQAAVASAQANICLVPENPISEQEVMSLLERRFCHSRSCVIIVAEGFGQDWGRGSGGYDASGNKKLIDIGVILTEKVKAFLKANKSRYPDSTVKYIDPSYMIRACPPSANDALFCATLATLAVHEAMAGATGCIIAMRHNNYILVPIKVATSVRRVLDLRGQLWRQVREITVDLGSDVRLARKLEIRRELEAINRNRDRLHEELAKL
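1.25 nM PFK with 0.5 mM F6P and 0.1 mM ATP in 0.1 M TEA pH 8.0, 5 mM MgCl2, incubated 45 min at room temperature; ADP measured by ADP-Glo luminescence; compounds titrated up to 57 uM.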
Rango-impB inh = Rango-importin beta binding inhibition; Q14974; Rango CFP/YFP FRET sensor + importin beta, 45 min; Potency, µM (doses to about 92.2 µM), for the others: at the highest dose inhibition of complex formation; 340,000 compounds, 0.031% hits; AID 540263; calls by dose curve;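 further: 0% = DMSO wells and 100% = buffer wells lacking importin beta; nearly all actives have a fitted effect of over 15% in size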
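Inhibition scored from the CFP 486 nm/YFP 530 nm FRET ratio 45 min after adding 0.125 microM importin beta to 50 nM Rango biosensor preincubated 5 min with compound (room temperature, PBS with DTT, Tween-20, BSA). No-importin wells as positive control.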
Tb PGK inh = blocks T. brucei phosphoglycerate kinase. Potency, µM (highest dose often 57.5 µM), for the others: top-dose activity change, negative = inhibition, usual class: inhibitors. P07378. PGK/GAPDH coupled, Kinase-Glo luminescence, 60 min. 380,000 compounds, 0.043% hits; further: on the % scale 0 is the no-effect control and ±100 the full control effect; nearly all actives have a fitted effect of over 60% in size
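Recombinant glycosomal PGK reaction used 1,3-bisphosphoglycerate generated in-well by GAPDH (100nM final) in 100mM TEA pH 7.6, 5mM MgCl2, 0.01% Tween-20. After 60 minutes at room temperature, ATP was read by Kinase-Glo Plus luminescence end-point.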
ELG1 FLuc counter = luciferase inhibition in cell-free luciferin readout for ELG1 hits; cell-free firefly luciferase luminescence counter-screen, ViewLux; Potency, µM (titrated, usually from 46.1 µM), for inactives: at the top dose activity change, negative = inhibition, usual class: inhibitors; shares compounds with ELG1 DNA repair; 350 compounds, 3% hits; further: on the % scale 0 is the no-effect control and ±100 the full control effect
ELG1-Luc inh = human ELG1 repair inhibition, luciferase-tagged ELG1 confirmation. shares compounds with ELG1 DNA repair. HEK293T ELG1-luciferase levels, luminescence; cells co-treated with 5-fluorouridine. Potency, µM (titrated, usually from 46.1 µM), for the others: at the top dose activity change, negative = inhibition, usual class: inhibitors. 670 compounds, 68% hits. AID 624248; further: on the % scale 0 is the no-effect control and ±100 the full control effect; nearly all actives have a fitted effect of over 55% in size
ELG1 MMS Luc = confirmation of human ELG1 repair inhibitors, MMS stimulated; shares compounds with ELG1 DNA repair; HEK293T luciferase-tagged ELG1 level, MMS stimulated; Potency, µM (highest dose often 46.1 µM), inactives show top-dose activity change, negative = inhibition, usual class: inhibitors; 670 compounds, 53% hits; further: on the % scale 0 is the no-effect control and ±100 the full control effect; nearly all actives have a fitted effect of over 60% in size
ELG1 5FU viab = confirmation of ELG1 repair inhibitors: viability with 5FU; shares compounds with ELG1 DNA repair; Potency, µM (highest dose often 46.1 µM), for the others: at the highest dose activity change, negative = viability loss, actives largely listed as cytotoxic; 670 tested, under 10 active; cell viability with 5-FU, ELG1-dependent repair;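 further: ELG1-luc HEK293T cells cotreated with 5-fluorouridine at 10 µM final; viability measured 16 h after compound addition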
ELG1 MMS viab = confirmation of ELG1 repair inhibitors: viability with MMS | shares compounds with ELG1 DNA repair | 670 compounds, 33% hits | AID 624251 | Cell viability with MMS, ELG1-dependent DNA repair | Potency, µM (highest dose often 46.1 µM), without a hit: top-dose activity change, negative = viability loss, most hits filed as cytotoxic;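 further: ELG1-luc HEK293T cells co-treated with 10 µM MMS; viability read 16 h after compound addition; on the % scale 0 is the no-effect control and ±100 the full control effect; nearly all actives have a fitted effect of over 60% in size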
ELG1 unstim viab = unstimulated viability counter-screen for ELG1 repair hits; shares compounds with ELG1 DNA repair; cell viability counter-screen, unstimulated, luminescence; Potency, µM (top dose mostly 45.9 µM), for inactives: at the highest dose activity change, negative = loss of viability, hits mostly cytotoxic; 900 compounds, 8% hits; AID 624252;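 further: compound exposure lasted 16 hours before reading; on the % scale 0 is the no-effect control and ±100 the full control effect; nearly all actives have a fitted effect of over 55% in size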
FLuc biochem = inhibits purified firefly luciferase, counter-screen for ELG1 hits; 350 compounds, 10% hits; shares compounds with ELG1 DNA repair; Potency, µM (series often up to 57.5 µM), without a hit: at the highest dose activity, negative = inhibition, most hits filed as inhibitors; purified firefly luciferase, luminescence counter-screen; further: on the % scale 0 is the no-effect control and ±100 the full control effect
Active calls of the source: *; ? = inconclusive; . = no result given; [ ] = another dose, or the depositor's remark. A selection: hits, their analogues and other compounds. The true share with any hit is near 2.4%. Unless noted, the call rests on the fitted dose curve; in most records, active means well fitted curve in the direction sought with a large enough effect; inconclusive means small, poorly fitted or top-dose-only effect, or another doubt; inactive means no such curve, though single readings can be large; an effect the other way counts as inactive or inconclusive. Potency means the concentration at half of the fitted maximal effect.

SMILES	Rango release inh	ELG1 DNA repair	PKM2 activator	Tb PFK block	Rango-impB inh	Tb PGK inh	ELG1 FLuc counter	ELG1-Luc inh	ELG1 MMS Luc	ELG1 5FU viab	ELG1 MMS viab	ELG1 unstim viab	FLuc biochem
Cc1cc(S(=O)(=O)Nc2nc(CN3CCOCC3)nc3sc4c(c23)CCCC4)ccc1F	-16.5%	0.6%	0.2%	1.4%	-1.6%	2.5%	76.9%	0.1%	15.0%	-7.1%	-3.8%	-11.5%	-1.3%
CN(C)c1ccc(/C=C/c2ccc3ccccc3[n+]2[O-])cc1	.	.	.	.	.	.	-62.5%	.	.	.	.	12.6µM*	0.092µM*
COC(=O)c1c(NC(=O)Cc2cccs2)sc(C(=O)NC2CCCCC2)c1C	-3.2%	.	.	.	-0.7%	-1.8%[11.5 µM]	.	.	.	.	.	.	.
COc1ccccc1/C=C(\NC(=O)c1ccc(OC)c(OC)c1)C(=O)Nc1cc([N+](=O)[O-])ccc1C	27.5%	0.651µM*	-3.6%	-3.3%	-2.3%	0.6%	1.2%	1.58µM*	?	?	?	11.1%	4.2%
COC(=O)c1[nH]c2ccc(C)cc2c1NC(=O)CN1CCN(c2ccccc2)CC1	-5.1%	18.4µM*	6.5%	1.4%	0.1%	4.2%	?	12.6µM*	17.7µM*	?	?	25µM*	0.8%
Cn1cccc1C(=O)OCC(=O)Nc1sccc1C#N	16.7%	?	.	3.1%	-2.6%	-0.2%	.	.	.	.	.	-0.2%	.
CCOC(=O)c1[nH]c2cc(OC)c(OC)cc2c1NC(=O)CN1CCN(c2ccc(OC)cc2)C(C)C1 (stereo not drawn)	.	1.3µM*	2.9%	0.7%	.	.	?	3.24µM*	36.3µM*	?	?	40.7µM*	-3.9%[115 µM]
